The text below walks through data of the supplement of paper PMC8540655.

In the assay the test system is Aedes aegypti larvae. In words: larval motility relative to same well at 0 h (fraction); higher = more motile (less active compound), active = 0.4 or less. To be noted: 10 µM. The procedure, abridged:
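Relative motility is the score of a well divided by its own score at the first recording. Movies were made with INVAPP at 0, 2 and 24 h, each having 200 frames at 100 ms intervals. Larvae of Aedes aegypti, from 18–24 h hatches in pond salt solution with yeast at 25 °C, sat at about 10 per well (100 µL) in 96-well plates with compounds at 10 µM and 1% v/v DMSO. Solvent and larvicide control wells were included on every plate, and values are medians of three independent larval batches.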

Each structure is given as a SMILES string. Values without a mark were called inactive.

For the compound `CCN(CC)CCn1c(=N)n(CC(O)COc2ccc(Cl)cc2Cl)c2ccccc21` (configuration not stated), the larval motility is 0.783 (2 h) and 0.86 (24 h).
In the same order, the values of `Cc1ccc(C)c(OCCCCCCN2C[C@H](O)[C@@H](O)[C@H](O)[C@H]2CO)c1` are 0.635 and 0.552.
With `Cc1cccc(CC(=O)N[C@H]2CCOC2=O)c1`, the larval motility (2 h) was 1.05 and the larval motility (24 h) was 1.31.
As to `[N-]=[N+]=N[C@H]1C[C@H](n2ccc(=O)[nH]c2=O)O[C@@H]1CO`, the larval motility was 1.11 (2 h) and 0.881 (24 h).
Regarding `CCCCCCC1c2ccc(O)cc2Oc2cc(O)ccc21`, the larval motility by setting is: (2 h) 0.468; (24 h) 0.989.
In the same order, the values of `CC(C)C(=O)N[C@H]1[C@H]([C@H](O)[C@H](O)CO)OC(C(=O)O)=C[C@@H]1N=[N+]=[N-]` are 1.64 and 1.56.
On to `CC(C)(C)c1ccc(C(=O)NC(=O)N2CCCc3ccccc32)cc1`, for which the larval motility (2 h) was 0.973 and the larval motility (24 h) is 0.629.
As for `Cc1c(F)cccc1NC(=O)Nc1ccc(Cl)c(S(=O)(=O)[C@H]2CCCNC2)c1O`, the larval motility was 0.645 (2 h) and 0.669 (24 h).
In the same order, the values of `O=C(/C(=C/c1ccc(Cl)cc1Cl)n1ccnc1)c1ccc(Cl)cc1` are 0.446 and 1.04.
Consider `Cc1oncc1C(=O)Nc1ccc(C(F)(F)F)cc1`, for which the larval motility (2 h) was 0.743 and the larval motility (24 h) was 0.744.
As for `Cc1c[nH]c(=O)nc1NCc1ccccc1`, the larval motility was 1.16 (2 h) and 0.91 (24 h).
For `CO[C@@]1(NC(=O)Cc2cccs2)C(=O)N2C(C(=O)O)=C(COC(N)=O)CS[C@@H]21` the same measures were 0.909 and 1.17.
For the compound `NS(=O)(=O)c1ccc(NC(=O)NC(c2ccccc2)c2ccccc2)cc1`, the larval motility reads like this: (2 h) 0.491; (24 h) 0.689.
In the same order, the values of `OB1OCc2c1ccc(Cl)c2F` are 0.987 and 1.19.
For the compound `Cn1cncc1[C@@](N)(c1ccc(Cl)cc1)c1ccc2c(c1)c(-c1cccc(Cl)c1)cc(=O)n2C`, the larval motility (2 h) is 0.645 and the larval motility (24 h) was 0.876.
For `NCC(=O)Nc1ccc(-n2nc(C(F)(F)F)cc2-c2ccc3c(ccc4ccccc43)c2)cc1` the same measures were 0.799 and 1.81.
Regarding `CC(C)(C)c1cc(C(=O)/C(C#N)=N/Nc2cccc(Cl)c2)no1`, the larval motility is, setting by setting: (2 h) 1.14; (24 h) 1.21.
In the same order, the values of `C[C@H]1COc2c(N3CCN(C)CC3)c(F)cc3c(=O)c(C(=O)O)cn1c23` are 0.447 and 0.712.
Consider `O=C(NCc1ccccc1Cl)c1cnc2ccccc2n1`, for which the larval motility is, setting by setting: (2 h) 1.23; (24 h) 0.674.
Take `CCCCCc1ccc(C(=O)NCCn2cc(CCCCCc3cnc(N)[nH]3)nn2)cc1`: the larval motility by setting is: (2 h) 0.643; (24 h) 0.914.
In the same order, the values of `C=CCc1cc(Cc2cnc(N)nc2N)cc(OC)c1O` are 1.05 and 1.18.
In the same order, the values of `Cc1ccc(NC(=O)c2ccc(CN3CCN(C)CC3)cc2)cc1Nc1nccc(-c2cccnc2)n1` are 0.64 and 0.702.
For `Nc1nc(O)c(Br)c(-c2ccccc2)n1` the same measures were 0.633 and 0.648.
As for `COCCn1cnc2c(=O)[nH]c(Nc3ccccc3)nc21`, the larval motility is 0.921 (2 h) and 0.552 (24 h).
In the same order, the values of `O=C(Cc1ccccc1F)Nc1nc2ccccc2[nH]1` are 0.888 and 0.669.
With `CC(C)Oc1ccc(-n2cnc3cc(/C=C\c4ccc(C(C)(C)O)cc4)ccc32)cc1`, the larval motility is, setting by setting: (2 h) 0.656; (24 h) 1.03.
For `NC(=O)c1c(N)sc2c1CCCCC2` the same measures were 0.947 and 1.32.
On to `CC1(C)CC(NC(=O)C(=O)Nc2ccc(Cl)cc2)CC(C)(C)N1`, for which the larval motility was 0.977 (2 h) and 0.896 (24 h).
Consider `Cc1nc2ccc(Oc3ccccc3)cc2c2c1CCN2CCc1ccccc1`, for which the larval motility runs as follows: (2 h) 0.607; (24 h) 0.774.
In the same order, the values of `C[C@H]1CC[C@@]2(O)C(C)(C)[C@@H]3CC[C@@]2(C)[C@H]1C3` are 0.756 and 0.757.
For `Cc1nc2ccc(Cl)cc2c(-c2ccccc2)c1CC(=O)O` the same measures were 0.615 and 1.02.
In the same order, the values of `COc1c(F)c(F)cc2c(=O)c(C(=O)O)cn(C3CC3)c12` are 0.765 and 1.08.
As for `NC(=O)c1ccccc1NC(=O)c1ccc(C(=O)Nc2ccccc2C(N)=O)cc1`, the larval motility runs as follows: (2 h) 0.724; (24 h) 0.755.
Consider `Fc1ccc2c(/C=C/c3nnn[nH]3)c[nH]c2c1`, for which the larval motility runs as follows: (2 h) 1.85; (24 h) 1.39.
In the case of `OC[C@@H]1CC[C@H](n2cnc3c(O)ncnc32)O1`, the larval motility is, setting by setting: (2 h) 1.15; (24 h) 0.963.
With `CNc1nc(=O)[nH]cc1F`, the larval motility was 0.634 (2 h) and 0.909 (24 h).
In the same order, the values of `Nc1nc(C(F)(F)F)cc2c1[nH]c(=O)n2Cc1ccccc1` are 0.857 and 0.614.
For `NC(=O)[C@@H]1CC[C@@H]2CN1C(=O)N2OS(=O)(=O)O` the same measures were 1.06 and 1.3.
For `O=C1[C@H](CC[C@H](O)c2ccc(F)cc2)[C@@H](c2ccc(O)cc2)N1c1ccc(F)cc1` the same measures were 0.873 and 1.08.
For `OCCC#Cc1nc(-c2ccc(F)cc2)c(-c2ccncc2)n1CCCc1ccccc1`, the larval motility is, setting by setting: (2 h) 0.457; (24 h) 0.301 (active).
Regarding `CCCCCCCCC(CP(=O)(O)C(C)N)C(=O)O` (configuration not stated), the larval motility is 0.654 (2 h) and 1.09 (24 h).
